In PubChem BioAssay (NCI):
About 83,000 compounds went through this panel and 20% of them were active in at least one assay; those are over-represented in the sample as a whole.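 Method: cells in 96-well plates; compound added at one concentration; 48 h incubation; percent growth measured; values under 10 scored active.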 A number with no mark means an inactive call. The source made the active and inactive calls.

These compounds were tested on BT-549 breast (assay: NCI-60 one-dose screen, 48 h (100 = growth as untreated, 0 = no growth, -100 = all killed)). Settings: 10 µM unless noted.

How did the growth turn out when `COc1ccc(C2CC(c3cccc(OCCCCOc4cccc(C5=NOC(c6ccc(OC)cc6)C5)c4)c3)=NO2)cc1` (configuration not stated) was run?
The growth was 113%.

Which growth does the source give for `CCc1cc2c(cc1Cl)nc1c(=O)[nH]c(=O)nc-1n2CCOCC(C)(C)C` here?
The growth was 95%.

With `Clc1ccc2[nH]cc(-c3nn4cc(-c5ccncc5)nc4s3)c2c1` as the compound, how does the growth read?
The growth was -54.3% (active).

Which growth does the source give for `CN1CCN(c2ccc(Nc3nc(NCCNS(=O)(=O)c4ccc5ccccc5c4)c4sccc4n3)cc2)CC1` here?
Its growth is 86.7%.

`CC(C)[C@H]1c2[nH]c3ccccc3c2C[C@H]2C(=O)N(CCCCCCC(=O)NO)CC(=O)N12` was tested. Which growth did it give?
The growth was 101%.

How did the growth turn out when `O=C(Nc1ccccc1)Nc1nc2ccc([N+](=O)[O-])cc2[nH]1` was run?
The growth was 77.8%.

How did the growth turn out when `N#Cc1c(-c2cccs2)cc(-c2cnccn2)nc1SCC(=O)N/N=C/c1ccncc1` was run?
Its growth is 113%.

How did the growth turn out when `O=C(/C=C/c1ccccc1)c1cccc(O)c1` was run?
The growth was 95.4%.

How did the growth turn out when `O=C1[C@@H]2Cc3c([nH]c4ccccc34)[C@H](c3ccc(Br)cc3)N2C(=O)CN1C1CCN(Cc2c(Cl)cccc2Cl)CC1` was run?
The growth was 110%.

For `COc1cccc2c1C=CC1(O2)Oc2cccc(OC)c2C=C1C` (configuration not stated), which growth is on record?
The growth was 25.1%.

With `CCN(CC)c1ccc(/C=N/NC(=O)c2ccc(NS(C)(=O)=O)cc2)cc1` as the compound, how does the growth read?
Its growth is 28.4%.

How did the growth turn out when `N#Cc1nc(-c2ccc(Cl)cc2)oc1N1CCC(S(=O)(=O)N2CCOCC2)CC1` was run?
The growth was 103%.

For `O=C(CCCCCC/C=C\c1csc(Br)n1)NO`, which growth is on record?
The growth was 103%.

With `COc1ccc(OC)c(NC(=O)CCCCCCNC(=O)C(O)(O)C(F)(F)F)c1` as the compound, how does the growth read?
The growth was 76.8%.

`NCCNC(=O)c1cccc(COc2ccccc2NC(=O)c2cc(Br)c(Br)[nH]2)c1` was tested. Which growth did it give?
Its growth is 130%.

How did the growth turn out when `C#CCOc1ccccc1C(OC(=O)c1ccccc1)C(=O)NC(C)(C)C(C)(C)C` (configuration not stated) was run?
Its growth is 85%.

How did the growth turn out when `O=C(CSc1nc2ccccc2c(=O)n1CCc1ccccc1)Nc1ccc(S(=O)(=O)Nc2ccc(Cl)nn2)cc1` was run?
Its growth is 98.9%.

For `O=C1CSC(c2cn(-c3ccccc3)nc2-c2ccc(Cl)cc2)N1c1ccccc1` (configuration not stated), which growth is on record?
The growth was 109%.

For `COc1ccc2c(c1)c(-c1nn3cc(-c4ccncc4)nc3s1)cn2C`, which growth is on record?
The growth was 71.5%.

How did the growth turn out when `O=C(/C=C/c1cc(Cl)ccc1Cl)Nc1ncc(Cc2ccc(Cl)cc2)s1` was run?
The growth was -46.5% (active).

With `CC1=C(C)C(=O)C(Nc2cccc(C)c2)=C(Br)C1=O` as the compound, how does the growth read?
The growth was 106%.

`COc1ccc(Cn2cc(C#N)c(N)c2C(C)=O)cc1` was tested. Which growth did it give?
Its growth is 114%.

How did the growth turn out when `Cn1ncc2ncc(-c3ccc4ncc(C#N)c(N5CCc6cc(F)c(Cl)cc65)c4c3)cc21` was run?
Its growth is 37.4%.

How did the growth turn out when `Cc1ccc2c(n1)C(=O)C(Cl)=C(Nc1ccc(C(F)(F)F)cc1)C2=O` was run?
The growth was 130%.

`CSc1ccc(/C(=N/N=C(N)N)c2ccc(F)cc2)cc1` was tested. Which growth did it give?
The growth was 16.2%.

For `CC(=O)OC[C@@]12Oc3c(cccc3-c3ccc(O)c4c3O[C@]3(COC(C)=O)C(=C4O)C(=O)C[C@H](C)[C@@H]3OC(C)=O)C(O)=C1C(=O)C[C@H](C)[C@@H]2OC(C)=O`, which growth is on record?
The growth was -1.88% (active).

How did the growth turn out when `CCCCOc1ccc(S(=O)(=O)N2CCN(c3nc(C)cc(N4CCOCC4)n3)CC2)cc1` was run?
Its growth is -6.76% (active).
